Results filed as inconclusive are left out. Activity calls are given as the source filed them. How the source made its calls, unless noted: active means hit-call score of the fitted dose curve at least 0.9, where 1 is the maximum; inconclusive means response in the unintended direction; inactive means score below 0.9.
Experiments:
[1] = tested on: Sodium/Iodide Symporter (NIS), SLC5A5 (gene 6528); experiment: CPHEA_Stoker_NIS_Inhibition_RAIU: CPHEA's Radioactive Iodide Uptake (RAIU) Assay for Sodium/Iodide Symporter (NIS) Inhibition, Stoker and Laws Labs (AID 2283841)
Summary of the method: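 hNIS-HEK293T-EPA cells incubated 2 h at room temperature with compound (0.001–100 uM, 0.5% DMSO) and 329 pM final 125I in HBSS/10 mM HEPES, pH 7.4. Intracellular 125I counted; normalised to DMSO maximal uptake, triplicate, three biological replicates.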

[2] = molecular target: frog Thyroid hormone Receptor alpha (TRa), thra-a (gene 397942) (UniProt P15204); experiment: ATG_frTRa_XSP2: Attagene TRANS-FACTORIAL Multi-Species (XSP2) HepG2 Assay for frog Thyroid hormone Receptor alpha (TRa) (AID 2283839)
Chain of frog Thyroid hormone Receptor alpha (TRa), thra-a (gene 397942) (P15204 whole entry, looked up, the tested form may be a part): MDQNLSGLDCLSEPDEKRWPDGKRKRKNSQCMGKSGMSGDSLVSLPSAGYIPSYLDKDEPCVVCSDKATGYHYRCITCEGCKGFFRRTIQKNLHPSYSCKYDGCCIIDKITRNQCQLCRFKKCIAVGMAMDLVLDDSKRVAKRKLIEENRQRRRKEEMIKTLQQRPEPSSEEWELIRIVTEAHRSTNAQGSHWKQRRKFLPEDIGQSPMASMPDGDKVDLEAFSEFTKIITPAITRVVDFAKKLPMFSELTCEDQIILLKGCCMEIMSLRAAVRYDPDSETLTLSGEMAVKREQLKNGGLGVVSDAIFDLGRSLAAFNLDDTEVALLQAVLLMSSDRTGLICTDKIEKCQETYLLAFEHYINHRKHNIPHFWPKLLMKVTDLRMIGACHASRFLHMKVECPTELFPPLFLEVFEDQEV
Summary of the method: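 HepG2 transiently transfected with multiplexed GAL4-UAS reporters driven by frog TRa-Gal4 chimeras; 24 h chemical exposure. Reporter mRNA quantified by RT-PCR, FAM labelling, HpaI digestion and capillary electrophoresis; gain of signal versus DMSO.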

[3] = molecular target: human Thyroid hormone Receptor beta (TRb), THRB (gene 7068) (UniProt P10828); experiment: ATG_hTRb_XSP2: Attagene TRANS-FACTORIAL Multi-Species (XSP2) HepG2 Assay for human Thyroid hormone Receptor beta (TRb) (AID 2283840);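 further: actives raise reporter mRNA so potency reflects agonist-like gain of signal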
Chain of human Thyroid hormone Receptor beta (TRb), THRB (gene 7068) (P10828 whole entry, looked up, the tested form may be a part): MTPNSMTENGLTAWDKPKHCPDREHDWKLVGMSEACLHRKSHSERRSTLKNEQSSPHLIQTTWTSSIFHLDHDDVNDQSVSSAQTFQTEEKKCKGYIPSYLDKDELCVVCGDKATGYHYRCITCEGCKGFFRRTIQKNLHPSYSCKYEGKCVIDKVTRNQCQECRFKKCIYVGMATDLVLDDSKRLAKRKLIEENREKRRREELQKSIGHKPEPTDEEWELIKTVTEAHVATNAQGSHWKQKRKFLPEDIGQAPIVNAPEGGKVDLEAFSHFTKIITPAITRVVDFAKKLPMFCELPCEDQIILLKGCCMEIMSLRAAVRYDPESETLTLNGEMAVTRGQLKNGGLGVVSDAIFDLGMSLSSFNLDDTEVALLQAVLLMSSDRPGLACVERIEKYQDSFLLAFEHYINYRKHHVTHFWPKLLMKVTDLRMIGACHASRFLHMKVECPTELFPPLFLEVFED
Summary of the method: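 HepG2 transiently transfected with a multi-species panel including a human TRb–Gal4 chimera driving Gal4-UAS reporters; medium contained 3 nM 6-alpha-fluorotestosterone and 1.5 nM norgestrel. 24 h dosing; RT-PCR/capillary electrophoresis readout; positive-direction fit vs DMSO.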

[4] = CPHEA_Stoker_NIS_Cytotoxicity: Cytotoxicity Assessment for CPHEA's Radioactive Iodide Uptake (RAIU) Assay for Sodium/Iodide Symporter (NIS) Inhibition, Stoker and Laws Labs (AID 2283897);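 on AC50: active means loss of ATP signal versus DMSO meaning cytotoxicity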
Summary of the method: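 hNIS-HEK293T-EPA cells, human NIS expressed in HEK293T, treated 2 h with chemicals (0.001–100 uM, 0.5% final DMSO). ATP content read by CellTiter-Glo luminescence; loss of signal analysed relative to DMSO.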

[5] = CEETOX_H295R_11DCORT_noMTC: CeeTox H295R High-throughput Steroidogenesis Assay for 11-Deoxycortisol (11DCORT), maximum tolerated concentration (MTC) filtered results only (AID 2283911; active means hit-call score of the fitted dose curve at least 0.9, where 1 is the maximum; inactive means score below 0.9); conditions: actives raise or lower the signal
Summary of the method: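 H295R cells were prestimulated 48 h with 10 uM forskolin, then exposed 48 h to chemical (0.1% DMSO final). 11-Deoxycortisol in the medium was measured by MTBE extraction and HPLC-MS/MS, with bidirectional fitting versus DMSO and no MTC filtering of concentrations.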

[6] = CEETOX_H295R_OHPREG_noMTC: CeeTox H295R High-throughput Steroidogenesis Assay for OH-Pregnenolone (OHPREG), maximum tolerated concentration (MTC) filtered results only (AID 2283912; active means hit-call score of the fitted dose curve at least 0.9, where 1 is the maximum; inactive means score below 0.9); conditions: actives raise or lower the signal
Summary of the method: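 H295R cells prestimulated 48 h with 10 uM forskolin, then exposed 48 h to compound (0.1% DMSO). 17alpha-hydroxypregnenolone in medium measured by MTBE extraction and HPLC-MS/MS; bidirectional fit vs DMSO, concentrations not MTT/MTC-filtered.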

[7] = CEETOX_H295R_OHPROG_noMTC: CeeTox H295R High-throughput Steroidogenesis Assay for OH-Progesterone (OHPROG), maximum tolerated concentration (MTC) filtered results only (AID 2283914; active means hit-call score of the fitted dose curve at least 0.9, where 1 is the maximum; inactive means score below 0.9); conditions: actives raise or lower the signal
Summary of the method: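 H295R cells prestimulated 48 h with 10 uM forskolin, then exposed 48 h to chemical (0.1% DMSO final). 17alpha-hydroxyprogesterone in medium quantified by HPLC-MS/MS after MTBE extraction; bidirectional fitting versus DMSO, concentrations not MTC-filtered.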

[8] = CEETOX_H295R_CORTISOL_noMTC: CeeTox H295R High-throughput Steroidogenesis Assay for Cortisol, maximum tolerated concentration (MTC) filtered results only (AID 2283916; active means hit-call score of the fitted dose curve at least 0.9, where 1 is the maximum; inactive means score below 0.9); conditions: actives raise or lower the signal
Summary of the method: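 H295R human adrenal cells prestimulated 48 h with 10 uM forskolin, then exposed 48 h to chemical in 0.1% DMSO; cortisol in medium quantified by HPLC-MS/MS; bidirectional fit vs DMSO baseline, concentrations not MTT-filtered for MTC.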

[9] = CEETOX_H295R_CORTIC_noMTC: CeeTox H295R High-throughput Steroidogenesis Assay for Corticosterone (CORTIC), maximum tolerated concentration (MTC) filtered results only (AID 2283917; active means hit-call score of the fitted dose curve at least 0.9, where 1 is the maximum; inactive means score below 0.9); conditions: actives raise or lower the signal
Summary of the method: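 H295R adrenal cells pre-stimulated 48 h with 10 uM forskolin, then exposed 48 h to chemical in 0.1% DMSO; corticosterone in medium quantified by HPLC-MS/MS, fitted bidirectionally versus DMSO without MTT-based concentration filtering.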

O=C(O)C(F)(F)C(F)(F)C(F)(F)C(F)(F)C(F)(F)C(F)(F)C(F)(F)C(F)(F)C(F)(F)C(F)(F)C(F)(F)C(F)(F)F
outcome [1]: inactive

Cc1ccc(S(=O)(=O)OCC(F)(F)C(F)(F)C(F)(F)C(F)(F)C(F)(F)C(F)F)cc1
outcome [1]: inactive

FC(F)(F)C(F)(F)C(F)(F)C(F)(F)C(F)(F)CCI
AC50 [1]: 13.3 µM (active)

C(=C(c1ccccc1)c1ccccc1)c1ccccc1
outcome [2]: inactive | outcome [3]: inactive | outcome [1]: inactive | outcome [4]: inactive

CC(C)OC(=O)c1ccccc1C(=O)OC(C)C
outcome [5]: inactive | outcome [6]: inactive | outcome [7]: inactive | outcome [8]: inactive | outcome [9]: inactive

OCC(F)(F)C(F)(F)C(F)(F)C(F)(F)C(F)(F)C(F)F
outcome [1]: inactive

C=C(C)C(=O)OCC(F)(F)C(F)(F)C(F)(F)C(F)(F)C(F)(F)C(F)(F)C(F)(F)F
outcome [1]: inactive

O=S(=O)(O)C(F)(F)C(F)(F)C(F)(F)C(F)(F)C(F)(F)C(F)(F)C(F)(F)F
AC50 [1]: 2.31 µM (active)

CC(Cc1ccc(O)c(O)c1)C(C)Cc1ccc(O)c(O)c1 (stereo unspecified)
AC50 [4]: 84 µM (active)

O=C(CC(=O)C(F)(F)C(F)(F)F)C(F)(F)F
AC50 [1]: 9.92 µM (active)

FC(F)(F)C(F)(F)C(F)(F)N(C(F)(F)C(F)(F)C(F)(F)F)C(F)(F)C(F)(F)C(F)(F)F
outcome [1]: inactive

COC(=O)C1CCC(C(=O)OC)CC1 (stereo unspecified)
outcome [6]: inactive | outcome [7]: inactive

O=C(OCCOCCOCCOC(=O)c1ccccc1)c1ccccc1
outcome [2]: inactive | outcome [3]: inactive | outcome [1]: inactive | outcome [4]: inactive

C=CC(=O)OCC(F)(F)C(F)(F)C(F)(F)C(F)(F)COC(=O)C=C
outcome [1]: inactive

O=C(O)C(F)(F)C(F)(F)C(F)(F)C(F)(F)C(F)(F)C(F)(F)C(F)(F)C(F)(F)C(F)(F)C(F)(F)C(F)(F)C(F)(F)C(F)(F)F
outcome [1]: inactive

Reference: PubChem BioAssay (EPA / NIEHS)
